The text below walks through data of article PMC5540273 (PLoS ONE, 2017).

Test systems include ERN1; FER; FES; FGFR1; FGFR2; FGFR3; FGFR4; FGR; FLT1; FLT3-autoinhibited; FLT3; FLT4; FRK.
Conditions in all cases: concentration: 1 μM,replicates: in singlicate; n = 1
The test system of another experiment is T1, ERK1.
T1 construct: gene MAPK3

A further experiment deals with T2, ERK2.
T2 construct: gene MAPK1

The next experiment relates to T3, ERK3.
T3 construct: gene MAPK6

The subject of another experiment is T4, ERK4.
T4 construct: gene MAPK4

The next experiment relates to T5, ERK5.
T5 construct: gene MAPK7

In a further experiment the test system is T6, ERK8.
T6 construct: gene MAPK15

A further experiment concerns T7, FAK.
T7 construct: gene PTK2
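Note: KINOMEscan kinase panel screen.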

On to `Cc1ccc2c(-c3ccnc(Nc4ccc(C(F)(F)F)cc4)n3)cnn2n1` [GW819776], for which the “%Inh” value in the experiment on ERK1 is listed as 19%; with ERK2, 3%; with ERK3, 22%; in the experiment with ERK4, 0%; with ERK5, 0%; in the experiment on ERK8, 99.4%. For the same molecule, the “%Inh” value is on record as 17% in the experiment with ERN1; 13% in the experiment on FAK; 18% in the experiment on FER; 10% with FES; 5% in the experiment on FGFR1; 0% in the experiment with FGFR2. Besides, the “%Inh” value in the experiment on FGFR3 is given as 0%; with FGFR4, 6%; in the experiment on FGR it was 4%; in the experiment on FLT1 it was 0%; in the experiment with FLT3-autoinhibited it was 0%; in the experiment on FLT3, 59%. Further, the entries for the “%Inh” value in the experiment with FLT4 and in the experiment on FRK were 0% and 20%, respectively.

In the case of `Cn1ccc2ncnc(Oc3ccc(NC(=O)Nc4cccc(C(F)(F)F)c4)c(Cl)c3)c21`, the “%Inh” value in the experiment on ERK1 was found to be 0%; in the experiment with ERK2 it was 18%; with ERK3, 0%; with ERK4, 10%; with ERK5, 12%; in the experiment with ERK8 it was 11%. The “%Inh” value in the experiment on ERN1 stood at 15%; in the experiment with FAK it was 41%; with FER it was 0%; in the experiment with FES it was 9%; with FGFR2 it was 10%; in the experiment with FGFR3 it was 0%. The “%Inh” value in the experiment on FGFR4 was determined as 14%; in the experiment with FGR, 5%; in the experiment with FLT1, 99.6%; in the experiment with FLT3-autoinhibited, 0%; in the experiment on FLT3 it was 84%; in the experiment with FLT4 it was 99.9%. For the same molecule, the “%Inh” value with FRK is listed as 94.9%.

As for `COc1cc2nccc(Nc3ccc(Oc4ccccc4)cc3)c2cc1OC.Cl` [GI261656], the “%Inh” value in the experiment with ERK1 worked out at 0%; with ERK2 it was 0%; with ERK3 it was 17%; with ERK4 it was 0%; in the experiment on ERK5 it was 0%; in the experiment on ERK8, 0%. The “%Inh” value with ERN1 amounted to 29%; in the experiment with FAK it was 0%; in the experiment on FER, 33%; in the experiment on FES, 0%; in the experiment on FGFR1, 0%; in the experiment with FGFR2 it was 0%. Besides, the “%Inh” value in the experiment with FGFR3 stood at 1%; in the experiment on FGFR4 it was 0%; in the experiment on FGR, 95.5%; in the experiment on FLT1, 20%; with FLT3-autoinhibited, 0%; in the experiment with FLT3, 69%. The “%Inh” value in the experiment with FLT4 is listed as 50%; in the experiment with FRK it was 66%.

Turning to `O=c1[nH]cc(-c2ccc(O)cc2)c2sc(-c3ccncc3)cc12` [GSK1033723], the “%Inh” value with ERK1 worked out at 0%; with ERK2 it was 0%; with ERK3, 11%; with ERK4, 1%; in the experiment with ERK5, 0%; with ERK8, 0%. Besides, the “%Inh” value in the experiment on ERN1 came out at 0%; with FAK, 0%; in the experiment with FER it was 1%; in the experiment on FES, 13%; with FGFR1 it was 0%; in the experiment on FGFR2 it was 0%. The “%Inh” value in the experiment with FGFR3 was determined as 16%; with FGFR4, 13%; with FGR, 21%; with FLT1 it was 9%; in the experiment with FLT3-autoinhibited, 0%; in the experiment on FLT3, 0%. Moreover, the “%Inh” value with FLT4 was 1%; in the experiment with FRK, 0%.

Turning to `Cc1ccn2nc(-c3ccc(F)cc3)c(-c3ccncc3)c2c1.Cl` [GW457859], the “%Inh” value with ERK1 was 0%; with ERK2, 0%; with ERK3 it was 1%; in the experiment with ERK4, 15%; with ERK5, 8%; in the experiment on ERK8, 0%. Besides, the “%Inh” value in the experiment on ERN1 was 0%; in the experiment on FAK, 0%; in the experiment with FER, 2%; with FES, 0%; in the experiment on FGFR1, 0%; in the experiment on FGFR2 it was 85%. Also, the “%Inh” value worked out at 4% in the experiment on FGFR3; 0% in the experiment with FGFR4; 0% with FGR; 15% in the experiment with FLT1; 14% in the experiment with FLT3-autoinhibited; 0% with FLT3. Further, the “%Inh” value in the experiment with FLT4 and in the experiment on FRK was 0% each time.

On to `Cn1ccc2ncnc(Oc3ccc(NC(=O)Nc4cnn(C(C)(C)C)c4)c(Cl)c3)c21`, for which the “%Inh” value in the experiment on ERK1 was 19%; in the experiment on ERK2, 4%; in the experiment with ERK3 it was 0%; with ERK4 it was 1%; in the experiment on ERK5 it was 7%; in the experiment on ERK8 it was 25%. Besides, the “%Inh” value in the experiment with ERN1 is recorded as 26%; in the experiment on FAK, 0%; in the experiment with FER it was 0%; with FES it was 13%; in the experiment on FGFR2 it was 14%; in the experiment with FGFR3 it was 1%. Also, the “%Inh” value amounted to 0% with FGFR4; 10% with FGR; 97.4% in the experiment on FLT1; 8% in the experiment on FLT3-autoinhibited; 99.2% in the experiment with FLT3; 98.3% with FLT4. Further, the “%Inh” value with FRK came to 70%.

Regarding `O=C(NCC1CC1)c1ccc(-c2cc(C(=O)NC3CC3)ccc2F)cc1` [GW810445], the “%Inh” value was 0% in the experiment on ERK1; 0% in the experiment on ERK2; 0% in the experiment on ERK3; 0% in the experiment on ERK4; 1% in the experiment on ERK5; 0% in the experiment on ERK8. Further, the “%Inh” value with ERN1 came out at 0%; in the experiment on FAK it was 3%; in the experiment on FER it was 0%; with FES, 0%; in the experiment on FGFR1 it was 0%; in the experiment with FGFR2 it was 0%. Further, the “%Inh” value is on record as 0% in the experiment with FGFR3; 0% in the experiment on FGFR4; 0% in the experiment with FGR; 0% with FLT1; 0% in the experiment with FLT3-autoinhibited; 12% with FLT3. In addition, the “%Inh” value with FLT4 stood at 0%; with FRK, 2%.

For the molecule `CS(=O)c1ccc(-c2coc3ccc(-c4n[nH]c(=O)o4)cc23)cc1` (stereo not drawn), the “%Inh” value in the experiment with ERK1 came out at 7%; with ERK2, 1%; in the experiment on ERK3, 0%; with ERK4 it was 0%; in the experiment with ERK5 it was 0%; in the experiment on ERK8 it was 44%. Further, the “%Inh” value amounted to 0% with ERN1; 0% in the experiment on FAK; 0% in the experiment on FER; 0% in the experiment with FES; 5% with FGFR1; 8% in the experiment with FGFR2. The “%Inh” value in the experiment on FGFR3 stood at 3%; with FGFR4, 0%; in the experiment on FGR, 0%; with FLT1, 19%; in the experiment with FLT3-autoinhibited, 0%; with FLT3, 16%. Besides, the “%Inh” value was 3% in the experiment with FLT4 and 0% in the experiment on FRK.

Take `COc1cccc(C2=C(Nc3cccc(Cl)c3)C(=O)NC2=O)c1` [SB-341556]: the “%Inh” value in the experiment with ERK1 was determined as 3%; with ERK2, 0%; in the experiment on ERK3, 0%; with ERK4, 17%; with ERK5, 0%; in the experiment with ERK8, 71%. The “%Inh” value with ERN1 was determined as 10%; in the experiment on FAK it was 0%; in the experiment with FER, 0%; with FES, 0%; with FGFR1, 21%; in the experiment with FGFR2, 23%. For the same molecule, the “%Inh” value in the experiment on FGFR3 was 29%; with FGFR4, 15%; with FGR, 5%; with FLT1, 13%; in the experiment on FLT3-autoinhibited, 4%; with FLT3 it was 0%. The “%Inh” value is on record as 15% in the experiment with FLT4 and 16% in the experiment with FRK.

Regarding `C[C@@H]1CNc2c(sc3ccc4nc(-c5ccncc5)ccc4c23)C(=O)N1`, the “%Inh” value in the experiment on ERK1 is 0%; in the experiment with ERK2, 6%; in the experiment on ERK3 it was 0%; with ERK4, 16%; in the experiment on ERK5, 15%; in the experiment with ERK8, 24%. Besides, the “%Inh” value with ERN1 is 0%; in the experiment with FAK, 0%; in the experiment on FER, 20%; in the experiment with FES it was 9%; with FGFR1, 9%; in the experiment on FGFR2 it was 0%. Further, the “%Inh” value worked out at 0% with FGFR3; 26% in the experiment on FGFR4; 40% in the experiment on FGR; 3% with FLT1; 0% in the experiment on FLT3-autoinhibited; 0% with FLT3. The “%Inh” value is on record as 4% with FLT4 and 10% in the experiment on FRK.
